Most compounds without a hit are left out; they make up all but 3% or so of the library.
TSG101-PTAP inh – qHTS Assay for Iinhibitors of HIV-1 Budding by Blocking the Interaction of PTAP/TSG101; Tumor susceptibility gene 101 protein (Homo sapiens), Q99816; Fluorescence polarization, FITC-PTAP peptide / Tsg101 binding; Potency, µM (top dose mostly 115 µM), for the others: top-dose activity change, negative = inhibition, most hits filed as inhibitors; 340,000 tested, under 10 active; AID 493005, 2010; active = well fitted inhibition curve with a large enough effect in the main read-out, with a control signal flat, not every such curve was filed as active; inconclusive = small, poorly fitted or top-dose-only effect, or effect the other way, or a change in a side signal; inactive = no such curve, though single readings can be large or run the other way; note: % of control where 0% means no effect
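Steps: Tsg101 binding domain dispensed (10 uM final), compounds pinned in DMSO, FITC-labeled PTAP-motif peptide added (50 nM final); after 20 min binding at room temperature, polarization measured.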
USP1 inh – Inhibitors of USP1/UAF1: Primary Screen. Ubiquitin carboxyl-terminal hydrolase 1 (Homo sapiens), O94782. recombinant USP1/UAF1, Ub-Rhodamine cleavage fluorescence. Potency, µM (series often up to 57.1 µM), for inactives: at the top dose activity change, negative = inhibition, usual class: inhibitors. 390,000 tested, 0.23% active; note: % is set by controls: 0 for no effect and ±100 for the full control effect; nearly all actives have a fitted effect of over 60% in size
Target sequence (O94782 whole entry, looked up): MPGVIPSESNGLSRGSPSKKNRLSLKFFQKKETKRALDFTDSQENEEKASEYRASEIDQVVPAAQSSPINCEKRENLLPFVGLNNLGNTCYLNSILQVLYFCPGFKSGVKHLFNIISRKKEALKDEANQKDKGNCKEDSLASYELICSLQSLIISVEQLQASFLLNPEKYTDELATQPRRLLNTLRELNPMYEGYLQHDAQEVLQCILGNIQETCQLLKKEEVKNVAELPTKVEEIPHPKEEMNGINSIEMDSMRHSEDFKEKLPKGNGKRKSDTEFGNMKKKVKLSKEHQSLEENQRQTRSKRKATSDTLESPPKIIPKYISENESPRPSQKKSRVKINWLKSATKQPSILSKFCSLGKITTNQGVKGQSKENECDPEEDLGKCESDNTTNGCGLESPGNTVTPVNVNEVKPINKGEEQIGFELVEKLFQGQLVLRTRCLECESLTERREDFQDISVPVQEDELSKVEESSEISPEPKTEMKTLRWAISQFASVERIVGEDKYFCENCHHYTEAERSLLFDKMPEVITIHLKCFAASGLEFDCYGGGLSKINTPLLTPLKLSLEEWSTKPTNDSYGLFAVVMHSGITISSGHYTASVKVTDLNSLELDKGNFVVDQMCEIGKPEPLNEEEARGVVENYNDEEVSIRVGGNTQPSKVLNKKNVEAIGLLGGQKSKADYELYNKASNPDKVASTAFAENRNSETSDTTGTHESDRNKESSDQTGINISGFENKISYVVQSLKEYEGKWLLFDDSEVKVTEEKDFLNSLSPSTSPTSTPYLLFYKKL
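High-throughput fluorogenic screen: 1nM USP1/UAF1 complex, Ub-Rho substrate 150nM final, 50mM HEPES pH 7.8 with 0.5mM EDTA, 0.1 mg/ml BSA, 1mM TCEP and 0.01% Tween-20.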
VDR inh – Inhibitors of the vitamin D receptor (VDR): qHTS. Vitamin D3 receptor (Homo sapiens), P11473. VDR-SRC2-3 peptide fluorescence polarization, 2 h. Potency, µM, inactives show max response, negative = inhibition, usual class: inhibitors. 400,000 tested, 0.93% active; note: % is set by controls: 0 for no effect and ±100 for the full control effect
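Compounds are added to VDR with labelled SRC2-3 coactivator peptide and held 2 h at room temperature. Inhibition of the VDR–peptide interaction is then read as a change in fluorescence polarization.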
GCN5L2 inh – qHTS Assay for Inhibitors of GCN5L2. Histone acetyltransferase KAT2A (Homo sapiens), Q92830. GCN5L2 HAT assay, ThioGlo1 CoA-SH fluorescence. Potency, µM (top dose mostly 58.9 µM), without a hit: at the highest dose activity change, negative = inhibition, most hits filed as inhibitors. 390,000 tested, 0.21% active; note: % is set by controls: 0 for no effect and ±100 for the full control effect
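Compounds, pin-transferred from DMSO stocks, meet 20nM GCN5L2 for 15 min before the reaction begins with H3(1-25) peptide (75uM) and acetyl-CoA (70uM). Thiol-reactive ThioGlo1 reports CoA release over 20 min at room temperature.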
PLK1 PBD inh – qHTS for Inhibitors of PLK1-PDB (polo-like kinase 1 - polo-box domain): Primary Screen | Serine/threonine-protein kinase PLK1 (Homo sapiens), P53350 | Plk1 PBD binding of FITC phosphopeptide, fluorescence polarization | Potency, µM, for inactives: max response, negative = inhibition, actives largely listed as inhibitors | AID 720504, 2013 | 360,000 tested, 2.8% active; note: series mostly up to about 57 µM; % is set by controls: 0 for no effect and ±100 for the full control effect; nearly all actives have a fitted effect of over 65% in size
Starred values were filed as active, the others as inactive; ? = inconclusive; · = no result shown; [ ] = another dose, or the depositor's remark. Unless noted, calls come from the whole dose curve; as a rule, active = well fitted curve in the direction sought with a large enough effect; inconclusive = small, poorly fitted or top-dose-only effect, or another doubt; inactive = no such curve, though single readings can be large; an effect the other way counts as inactive or inconclusive. Potency is the fitted concentration of half-maximal effect.

SMILES	TSG101-PTAP inh	USP1 inh	VDR inh	GCN5L2 inh	PLK1 PBD inh
COc1ccc(OCC(=O)Nc2cc(-c3cccc(Cl)c3)nn2-c2ccccc2)cc1	·	-24%	17%	-4%	·
CC(C)CN(C(=O)COC(=O)CSc1ccc([N+](=O)[O-])cc1)C1CCS(=O)(=O)C1 (stereo unspecified)	2%	-16%	?	-6%	19µM*
COc1ccc2oc(-c3ccco3)cc(=O)c2c1	0%	-9%	-15%	?	-12%
COc1ccccc1CCNC(=O)C(=O)c1cn(CC(=O)N2CCOCC2)c2ccccc12	-4%	-24%	?	0%	24µM*
CC1=C/C(=C/N(C)c2ccccc2)C(=O)S1	-6%	-24%	?	-15%	27µM*
COc1ccc(CNC(=O)CN(C(=O)CCC(=O)Nc2nccs2)c2ccc(C)cc2)cc1	-1%	-1%	11%	-4%	1%
COc1ccc2c(ccc[n+]2[O-])c1	-2%	?	-7%	·	-4%
C=CCCCCCCCCCCCc1ccco1	·	·	25µM*	?	·
CCc1ccccc1NC(=O)C1CCCN1C(=O)Nc1ccc(C)cc1 (stereo unspecified)	1%	-17%	10%	-4%	0%
CN(C1CCCCC1)S(=O)(=O)c1ccc(=S)[nH]c1	0%	-14%	50µM*	-3%	21µM*
COc1ccc(CCN2C(=O)C3C(C2=O)C2C=CC3C23CC3)cc1OC (stereo unspecified)	0%	-25%	2%	-3%	24µM*
Cc1cc(C(=O)N/N=C/c2cc(Br)cc(Br)c2OC(=O)c2cccc(F)c2)n[nH]1	-5%	-9%	4%	-6%	-13%
Cc1c(C(=O)N2CCN(c3ccc(F)cc3)CC2)sc2nc3n(c(=O)c12)CCC3	2%	-27%	-14%	-2%	21µM*
CCOC(=O)c1c(N)n(-c2ccc(CC)cc2)c2nc3ccccc3nc12	·	?	-10%	-19%	·
CC(C)COC(=O)c1ccc(N)cc1	·	·	3%	-17%	·
Cc1ccc(C(=O)CSc2nnc(-c3ccco3)n2C)cc1	-1%	2%	50µM*	-3%	6µM*
CCc1ccc(-n2nc3ccc(NC(=O)COc4ccc(OC)cc4)cc3n2)cc1	·	-18%	-14%	-3%	·
O=C(NCCc1ccc(Cl)cc1)c1ccc(Cn2c(=O)[nH]c3ccccc3c2=O)cc1	·	7%	7%	-1%	·
O=C(c1ccccc1)N1CCN(Cc2ccccc2)CC1	0%	8%	-5%	1%	-2%
Brc1c(OCCOCCn2cncn2)ccc2ccccc12	-1%	-19%	-6%	-2%	17µM*
CSc1ccc(CCNC(=O)C2CCN(c3nc4ccccc4nc3C(F)(F)F)CC2)cc1	·	-24%	6%	-5%	·
Cc1ccc(C)c(-c2[nH]c3c(c2-c2c(-n4cccc4)n(C)c(=O)n(C)c2=O)c(=O)n(C)c(=O)n3C)c1	·	-8%	9%	-13%	·
N#Cc1c(/N=C/c2ccc(-c3ccccc3C(=O)O)o2)sc2c1CCCC2	1%	-18%	-14%	1%	38µM*
COc1ccc(NC(=O)C2(C)Cc3c(-c4ccc(N(C)C)cc4)ccnc3O2)cc1 (stereo unspecified)	·	·	·	·	0%
O=C(C=Cc1cccc(O)c1)c1ccccc1O	-3%	-22%	40µM*	·	1.7µM*
COc1ccc(CCNC(=O)CSc2nc3nc(C)c(Cc4ccc(C)cc4)c(C)n3n2)cc1OC	·	-9%	3%	-4%	·
Cc1ccc(NC(=O)CN2C(=O)N/C(=C/c3ccc(C)o3)C2=O)cc1	15%	1%	?	?	3%
C/C(=N/NC(=O)c1cc2ccccc2cc1O)C1C(=O)c2ccccc2C1=O	-5%	?	-25%	-5%[0.501 µM]	9.5µM*
